Source: PubChem (National Center for Advancing Translational Sciences (NCATS))
Compounds with a hit are over-represented: about 12% of the library has one in this group of screens.
HP1b chromo inh: inhibitors of HP1-beta chromodomain binding to methylated histone tails. P83916. AlphaScreen HP1-beta / biotin-H3K9me3 peptide binding. Potency, µM (highest dose often 114 µM), for the others: at the highest dose activity change, negative = inhibition, most hits filed as inhibitors. hit rate 0.56% among 390,000. AID 540317; further: nearly all actives have a fitted effect of over 70% in size
Target sequence (P83916 whole entry, looked up): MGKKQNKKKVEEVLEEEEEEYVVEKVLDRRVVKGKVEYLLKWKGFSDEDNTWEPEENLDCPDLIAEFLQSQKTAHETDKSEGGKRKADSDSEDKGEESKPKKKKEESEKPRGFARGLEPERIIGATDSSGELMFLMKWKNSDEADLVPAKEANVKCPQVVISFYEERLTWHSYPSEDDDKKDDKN
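HP1-beta protein (50 nM final) preincubated 30 min at room temperature with biotinylated H3(1-18)K9me3 peptide (50 nM) in PBS pH 7.4, 0.01% Tween-20, then compound added for 30 min. AlphaScreen streptavidin donor/nickel chelate acceptor beads (10 ug/mL final), 30 min dark, luminescence read.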
BAZ2B block: blocks human BAZ2B | Q9UIF8 | AlphaScreen BAZ2B-H3K14Ac peptide displacement | Potency, µM (top dose mostly 114 µM), for inactives: top-dose activity change, negative = inhibition, most hits filed as inhibitors | hit rate 4.4% among 360,000 | AID 504333; further: on the % scale 0 is the no-effect control and ±100 the full control effect; nearly all actives have a fitted effect of over 60% in size
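Compounds, titrated to a top concentration of 110 uM, were incubated 30 min at room temperature with preformed BAZ2B/acetyl-K14 H3 peptide complex (50 nM each). Proximity signal was measured by AlphaScreen after 20 min with beads.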
JMJD2A Tudor inh: inhibitors of human JMJD2A Tudor domain | Potency, µM (series often up to 114 µM), for inactives: at the top dose activity change, negative = inhibition, most hits filed as inhibitors | AID 504339 | O75164 | hit rate 4.4% among 390,000 | AlphaScreen JMJD2A-Tudor / H3K4me3 peptide binding; further: on the % scale 0 is the no-effect control and ±100 the full control effect; nearly all actives have a fitted effect of over 50% in size
Sfp inh: inhibitors of Bacillus subtilis Sfp phosphopantetheinyl transferase. Q9F4F7. Biochemical Sfp PPTase activity, qHTS. Potency, µM, inactives show largest response in the series, negative = inhibition, actives largely listed as inhibitors. hit rate 3.5% among 310,000. AID 1490;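 further: the enzyme is Sfp with the accession as filed and its product quenches rhodamine fluorescence; 0% = enzyme reaction without inhibitor and -100% = no enzyme wells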
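Sfp 15 nM + cpd, 15 min RT; start w/ rhodamine-CoA 5 uM, BHQ-2-YbbR 12.5 uM (final); 50 mM Hepes pH 7.6, 10 mM MgCl2, 0.01% NP-40, 0.01% BSA; read 525/598 nm at 0 and 30 min.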
G9a inh: inhibitors of human histone lysine methyltransferase G9a; Q96KQ7; G9a H3K9 monomethylation, AlphaScreen, 2 h; Potency, µM (doses to about 102 µM), for the others: at the highest dose activity, negative = inhibition, usual class: inhibitors; hit rate 8.8% among 350,000; further: on the % scale 0 is the no-effect control and ±100 the full control effect; nearly all actives have a fitted effect of over 75% in size
Target sequence (Q96KQ7 913-1193 limits assumed): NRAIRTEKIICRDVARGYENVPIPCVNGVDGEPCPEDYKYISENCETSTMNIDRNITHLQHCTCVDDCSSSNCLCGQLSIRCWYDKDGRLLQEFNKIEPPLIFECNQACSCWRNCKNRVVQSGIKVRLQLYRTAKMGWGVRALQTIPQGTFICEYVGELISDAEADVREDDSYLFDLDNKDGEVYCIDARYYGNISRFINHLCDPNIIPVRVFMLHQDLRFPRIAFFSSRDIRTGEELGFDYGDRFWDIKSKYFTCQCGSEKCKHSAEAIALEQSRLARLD
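G9a (20 nM) was preincubated 15 min with compound, then reacted 2 h at room temperature with 500 nM biotin-H3K9 peptide and 20 µM SAM. Monomethyl-H3K9 detected by AlphaScreen using anti-H3K9me1 antibody.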
* marks the source's active call; other numbers are inactive results; ? = inconclusive; / = not tested or not shown; ! = not confirmed by another sample; [ ] = remark or other dose. The call rests on the fitted dose curve; in most records, active means well fitted curve in the direction sought with a large enough effect; inconclusive means small, poorly fitted or top-dose-only effect, or another doubt; inactive means no such curve, though single readings can be large; an effect the other way counts as inactive or inconclusive. Potency means the concentration at half of the fitted maximal effect.

SMILES	HP1b chromo inh	BAZ2B block	JMJD2A Tudor inh	Sfp inh	G9a inh
O=C(O)CC(c1cccc2ccccc12)n1cccc1 (stereo not drawn)	14%	?	-32%	-9%	-9%
O=C1Cc2ccccc2C(=O)N1c1cccc(Cl)c1	27%	-28%	-25%	6%	40µM*
O=C(NCc1ccco1)c1cc(-c2ccccc2)nc2ccccc12	8%	-5%	-24%	-6%	13%[2.33 µM]
Oc1ccccc1/C=N/NC(=S)NC1CC2C=CC1C2 (stereo not drawn)	6%	28µM*	45µM*	14%	?
CCC(CC)C(=O)Nc1ccccc1SCc1cc(=O)c2cccc(C)c2[nH]1	12%[57 µM]	3%	-8%	/	27%[59 µM]
COc1cc(C(=S)N2CCC(C)CC2)ccc1O	-25%	-26%	-23%	45µM*	7.9µM*
CCOc1ccc(C2=Nn3c(nnc3-c3ccccn3)SC2)cc1	46%	20µM*	35µM*	?	?
O=C1c2cccnc2C(Nc2cccc(F)c2)N1Cc1ccco1 (stereo not drawn)	17%	-28%	-5%	3%	25µM*
COc1ccc(CC(=O)NCc2cccs2)cc1OC	40%	2%	9%	2%	-22%
O=C(NCCCCCCNC(=O)c1cncc(O)c1)c1cncc(O)c1	16%	50µM*	16µM*	-16%	71µM*
COc1ccc(Cc2nnc(NS(=O)(=O)c3ccc([N+](=O)[O-])cc3)s2)cc1	-31%	?	-34%	-15%	40µM*
CC1CCN(CCCn2c(=S)[nH]c3c(sc4ccc([N+](=O)[O-])cc43)c2=O)CC1	28%	-17%	-13%	56µM*	40µM*
Cc1cc(C)n(CC(O)CN2c3ccccc3Sc3ccccc32)n1 (stereo not drawn)	-37%	50µM*	32µM*	2%	?
CCc1ccc(OC(C)c2nnc(SCC(=O)Nc3ncccc3C)n2C)cc1 (stereo not drawn)	19%	-26%	?	3%	11µM*
Cc1c(NC(=O)COC(=O)c2cccn2C)c(=O)n(-c2ccccc2)n1C	18%[57 µM]	/	-8%	/	/
CCOc1ccc2nc(SCC(=O)N(C)C3CCS(=O)(=O)C3)[nH]c2c1 (stereo not drawn)	45%	-1%	-9%[57.1 µM]	-17%	40µM*
Cc1cc(-n2c(C)cc(C(=O)COc3cccnc3[N+](=O)[O-])c2C)no1	-12%	?	-23%	/	40µM*
CCC(C)Nc1c([N+](=O)[O-])cc(C)cc1[N+](=O)[O-] (stereo not drawn)	?	32µM*	20µM*	-2%	40µM*
CCNS(=O)(=O)c1ccc(CCC(=O)NCc2cccnc2)cc1	45%	-9%	4%	14%	-8%
CC(=O)Oc1ccc(-c2csc(Nc3ccc(S(N)(=O)=O)cc3)n2)cc1	-5%	-8%	?	9%	-34%
Cc1ccccc1C(=O)NC[C@@H]1CCCN2CCCC[C@H]12	5%	0%	-7%	13%	-5%
CCN(CC)CCN1C(=O)c2oc3ccccc3c(=O)c2C1c1ccc(F)cc1 (stereo not drawn)	19%	2%	-4%	-1%	-42%[12.7 µM]
O=C1CCC[C@@H]2Cc3nc4ccccc4cc3[C@@H]3CCN1[C@H]23	48%	/	7%	/	/
CC(c1ccccc1)N1C(=O)c2ccc(C(=O)Nc3ccccc3C(=O)O)cc2C1=O (stereo not drawn)	24%	?	?	-2%	/
CN(C)CCN(C(=O)c1ccc2c(c1)CCCC2)c1nc2cc3c(cc2s1)OCCO3	?	-1%	45µM*	0%	/
SMILES	HP1b chromo inh	BAZ2B block	JMJD2A Tudor inh	Sfp inh	G9a inh
CCN(CC)Cc1ccc(OC)c(Cl)c1	33%	-12%	1%	25%	2%
O=c1c(-c2ccccc2)[n+]([O-])c2ccccc2n1O	-5%	?	?	40µM*	?
CCc1cc2ccc(OC)cc2nc1SCC(=O)NNC(=O)c1ccco1	31%	-21%	-15%	-5%	50µM*
COc1cccc(C(=O)Nc2cccc(C(=O)OCc3cc(=O)n4nc(C(C)C)sc4n3)c2)c1	22%	-3%	4%	/	-2%[59 µM]
COCCn1c(C)c(C)c(S(=O)(=O)c2ccccc2)c1N	50%	?	-15%	-17%	35µM*
O=C1N/C(=N\N=C\c2cccs2)SC1Cc1cccc(Cl)c1Cl (stereo not drawn)	39%	-6%	-3%	-5%	38%[59 µM]
CC(C)N(C(=O)CSc1nnc(CN2CCCCCC2=O)n1-c1ccccn1)C(C)C	?	-27%	89µM*	-3%	?
CCOC(=O)c1c(/N=C/C2=C(O)CC(C)(C)CC2=O)sc2c1CCCC2	139%	11%	18%	6%	10%
COc1ccc2nc(SCC(=O)NC(C)C)[nH]c2c1	28%	8%	-10%	22%	-42%[59 µM]
COc1ccc(C2=C/C(=C\c3ccc(OC(C)=O)cc3)C(=O)O2)cc1	75%	-9%	3%	-5%	-13%[59 µM]
Cc1ccc(NC(=S)NNC(=O)c2nn(C)cc2Cl)cc1	25%	18%[57.1 µM]	-9%	11%	35µM*
C/C(=N\Nc1ccc(Cl)c(C(=O)O)c1)c1ccccn1	28%	-14%	5%[11.4 µM]	79µM*	/
Cc1c(Cc2ccccc2)c(=O)oc2c(O)c(O)ccc12	?	40µM*	45µM*	-22%	4µM*
Cc1cccc(C(=O)N2CCN(S(=O)(=O)c3ccc4c(c3)OCCCO4)CC2)c1[N+](=O)[O-]	11%	-25%	-17%	19%	23%
COc1ccc(C(=O)NCCS(=O)(=O)NCCc2ccccc2)cc1	7%	15%	-8%	/	6%[0.501 µM]
COc1cc2c(cc1OC)CN(C(=O)CN1C(=O)c3ccc([N+](=O)[O-])cc3C1=O)CC2	16%	4%	-11%	/	?
C=CCNC(=S)NC(=O)c1csc([N+](=O)[O-])c1	-15%	-21%	-31%	56µM*	25µM*
CCOC(=O)c1c(-c2ccc(C)cc2)csc1NC(=S)NC(=O)c1ccccc1	3%	-29%	?	21%	-12%[59 µM]
CC(=O)N1c2ccccc2NC2=C(C(=O)CC(C)(C)C2)C1c1cccn1C (stereo not drawn)	23%	-23%	-13%	12%	16%[59 µM]
O=C(Nc1nc(-c2cccs2)cs1)C1=COCCO1	?	1%	14µM*	-15%	10%
CCOc1cc(NC(=S)NCC(C)C)c(OCC)cc1NC(=O)c1ccco1	24%	-23%	-10%	18%	10%[59 µM]
